Results as given in PubChem BioAssay AID1159580 (chemical genetic matrix, 2015).
Where “and” joins values, the source holds several entries; their conditions need not be identical. Equal entries are not always repeated. In all, about 5,500 compounds went through this assay and about 2,000 (36%) were called active. Not shown: some 18% with an inconclusive outcome. No stated cut-off is given here; in the data, active means normalized growth mostly below about 0.91 (no sharp cut-off); inconclusive means no clear call, values can overlap the other calls; inactive means mostly above about 0.92. The list shows a part of the results.

Experiment: chemical genetic growth profiling, strain panel (AID 1159580);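 further: tested at 20 µM; growth read once vehicle control cultures reached saturation at 30 °C; 1 = growth at the plate median or of vehicle wells; lower values mean less growth of the strain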
Details: S. cerevisiae deletion strains, growth OD

Measured: normalized growth

COc1ccc(-c2c(O)c3c(OC)c4c(cc3oc2=O)OC(C)(C)C=C4)cc1
inactive: locus YAL013W, strain DEP1, active compounds read low 0.959 | locus YAL021C, strain ccr4, active compounds read low 0.938 | locus YAL026C, strain drs2, active compounds read low 0.952 | locus YAL030W, strain snc1, active compounds read low 0.951 | locus YBL061C, strain skt5, active compounds read low 0.942 | locus YBR009C, strain hhf1, active compounds read low 0.953 | locus YBR021W, strain FUR4, active compounds read low 0.946 | locus YBR023C, strain chs3, active compounds read low 0.947 | locus YBR171W, strain sec66, active compounds read low 0.919 | locus YBR229C, strain ROT2, active compounds read low 0.951 | locus YBR231C, strain swc5, active compounds read low 0.954 | locus YBR279W, strain paf1, active compounds read low 0.972 | locus YCL011C, strain gbp2, active compounds read low 0.957 | locus YCL016C, strain dcc1, active compounds read low 0.955 | locus YCL029C, strain bik1, active compounds read low 0.937 | locus YCL061C, strain MRC1, active compounds read low 0.945 | locus YCL069W, strain vba3, active compounds read low 0.955 | locus YCR088W, strain abp1, active compounds read low 0.947 | locus YDL005C, strain med2, active compounds read low 0.966 | locus YDL035C, strain GPR1, active compounds read low 1 | locus YDL040C, strain nat1, active compounds read low 0.95 | locus YDL074C, strain BRE1, active compounds read low 0.967 | locus YDL101C, strain DUN1, active compounds read low 0.962 | locus YDL185W, strain tfp1, active compounds read low 0.944 | locus YDL192W, strain arf1, active compounds read low 0.959 | locus YDR001C, strain nth1, active compounds read low 0.948 | locus YDR069C, strain doa4, active compounds read low 0.992 | locus YDR101C, strain arx1, active compounds read low 0.961 | locus YDR150W, strain NUM1, active compounds read low 0.936 | locus YDR159W, strain sac3, active compounds read low 1.01 | locus YDR162C, strain NBP2, active compounds read low 0.962 | locus YDR195W, strain ref2 0.981 | locus YDR297W, strain sur2, active compounds read low 1.02 | locus YDR318W, strain mcm21, active compounds read low 0.936 | locus YDR334W, strain swr1, active compounds read low 0.955 | locus YDR335W, strain msn5, active compounds read low 0.971 | locus YEL003W, strain gim4, active compounds read low 0.958 | locus YEL037C, strain rad23, active compounds read low 0.962 | locus YEL061C, strain CIN8 (second series), active compounds read low 0.957 | locus YER015W, strain faa2, active compounds read low 0.975 | locus YER016W, strain bim1, active compounds read low 0.951 | locus YER110C, active compounds read low 0.949 | locus YER111C, strain swi4, active compounds read low 0.969 | locus YER155C, strain BEM2 (second series), active compounds read low 0.963 | locus YER155C, strain BEM2, active compounds read low 0.956 | locus YER167W, strain BCK2, active compounds read low 0.954 | locus YFR010W, strain ubp6, active compounds read low 0.967 | locus YGL078C, strain dbp3, active compounds read low 0.99 | locus YGL086W, strain mad1, active compounds read low 0.949 | locus YGL167C, strain pmr1, active compounds read low 0.92 | locus YGL173C, strain kem1, active compounds read low 0.958 | locus YGL227W, strain vid30, active compounds read low 0.953 | locus YGL240W, strain doc1, active compounds read low 0.989 | locus YGL248W, strain PDE1, active compounds read low 0.979 | locus YGL253W, strain hxk2, active compounds read low 0.949 | locus YGR078C, strain PAC10, active compounds read low 0.984 | locus YGR135W, strain pre9, active compounds read low 0.931 | locus YGR252W, strain gcn5, active compounds read low 0.96 | locus YHR013C, strain ard1, active compounds read low 0.959 | locus YHR027C, strain rpn1, active compounds read low 0.973 | locus YHR030C, strain SLT2, active compounds read low 0.956 and 1 | locus YHR079C, strain IRE1 (second series), active compounds read low 0.953 | locus YHR079C, strain IRE1, active compounds read low 0.992 | locus YHR094C, strain hxt1, active compounds read low 0.939 | locus YHR129C, strain ARP1, active compounds read low 0.972 | locus YHR142W, strain chs7, active compounds read low 0.925 | locus YHR200W, strain rpn10, active compounds read low 0.946 | locus YIL066C, strain RNR3, active compounds read low 0.957 | locus YIL073C, strain SPO22, active compounds read low 0.919 | locus YIL125W, strain kgd1, active compounds read low 0.978 | locus YIR030C, strain dcg1, active compounds read low 0.958 | locus YJL092W, strain hpr5, active compounds read low 0.946 | locus YJL095W, strain BCK1 (second series), active compounds read low 0.954 | locus YJL095W, strain BCK1, active compounds read low 0.944 and 0.971 | locus YJL115W, strain asf1, active compounds read low 0.962 | locus YJL134W, strain LCB3, active compounds read low 0.942 | locus YJL154C, strain vps35, active compounds read low 0.958 | locus YJL164C, strain tpk1, active compounds read low 0.967 | locus YJL166W, strain qcr8, active compounds read low 0.966 | locus YJL187C, strain SWE1 (second series), active compounds read low 0.943
active: locus YDR137W, strain rgp1, active compounds read low 0.845 | locus YDR388W, active compounds read low 0.924 | locus YDR392W, strain spt3, active compounds read low 0.725 | locus YDR502C, strain sam2, active compounds read low 0.891 | locus YJL129C, strain trk1, active compounds read low 0.789 | locus YJL168C, strain set2, active compounds read low 0.93
